Assay outcomes: PubChem, The Scripps Research Institute Molecular Screening Center
TEAD-YAP block – TEAD-YAP interaction inhibition, primary screen, TEAD-YAP interaction inhibitor project, luminescence, HEK-TIYL cells; TEAD-Gal4/YAP UAS-luciferase luminescence; inhibition, % at 9.12 µM; 640,000 compounds, 1.4% hits; in the data active means inhibition above about 32%
FBW7 act – FBW7 E3 ligase activators, primary screen, biochemical, AlphaScreen, human. F-box/WD repeat-containing protein 7 (Homo sapiens), Q969H0. AlphaScreen FBW7–phospho-cyclin E peptide binding, activator screen. normalized activity (activation), % at 26.1 µM. 650,000 compounds, 0.13% hits. AID 1259310, 2017; in the data active means normalized activity above about 1.9%;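 further: purified mutant Fbw7 with reduced substrate affinity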
GPR151 activ – activators of human GPR151, primary screen, cell-based, PathHunter beta-arrestin, luminescence. G-protein coupled receptor 151 (Homo sapiens), Q8TDV0. PathHunter beta-arrestin GPR151 cells. activation, % at 11.2 µM. 650,000 compounds, 1% hits. AID 1508602, 2020; in the data active means activation above about 4.9%
MITF inh – MITF inhibitors, primary screen, biochemical, AlphaScreen, human | AlphaScreen MITF homodimerization, bead proximity signal | inhibition, % at 2.6 µM | 650,000 compounds, 0.91% hits; in the data active means inhibition above about 50%
Target sequence (O75030 whole entry, looked up): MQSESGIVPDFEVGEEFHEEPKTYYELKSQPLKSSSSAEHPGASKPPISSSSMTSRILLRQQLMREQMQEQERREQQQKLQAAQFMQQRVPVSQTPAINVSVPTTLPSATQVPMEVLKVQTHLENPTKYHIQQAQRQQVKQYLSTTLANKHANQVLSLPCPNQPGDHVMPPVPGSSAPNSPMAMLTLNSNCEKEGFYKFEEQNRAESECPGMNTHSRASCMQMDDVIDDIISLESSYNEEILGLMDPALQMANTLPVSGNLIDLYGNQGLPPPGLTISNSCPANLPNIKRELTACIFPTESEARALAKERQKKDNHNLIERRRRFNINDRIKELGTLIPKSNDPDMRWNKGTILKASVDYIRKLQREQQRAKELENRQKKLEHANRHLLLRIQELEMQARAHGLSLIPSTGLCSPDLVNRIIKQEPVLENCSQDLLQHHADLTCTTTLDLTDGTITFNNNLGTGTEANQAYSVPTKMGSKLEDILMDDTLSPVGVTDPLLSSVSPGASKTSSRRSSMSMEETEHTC
MITF confirm – MITF inhibitors, retest of hits, confirmation, biochemical, AlphaScreen, triplicate; 4,700 compounds, 16% hits; AlphaScreen MITF homodimerization, biotin/His-MITF beads; shares compounds with MITF inh; inhibition, % at 2.6 µM;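 active means inhibition above a cutoff derived from the DMSO control wells, cut at about 28% in these data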;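 further: inhibitors lower the bead chemiluminescence by keeping MITF from dimerizing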
AlphaScreen DR – AlphaScreen optical interference compounds, dose response, counter-screen, biochemical, HTS; 480 compounds, 6% hits; shares compounds with MITF inh; IC50, µM; AlphaScreen optical interference counterscreen, cell-free; call rule not given here
AS interf ctr – AlphaScreen optical interference compounds, counter-screen for MITF inhibitor project, biochemical, triplicate | 4,700 compounds, 7.6% hits | inhibition, % at 2.6 µM | AID 1259376, 2018 | LysRS AlphaScreen counterscreen, signal interference | shares compounds with MITF inh;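 active means inhibition above a cutoff derived from the DMSO control wells, cut at about 30% in these data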
Each line names hits and unclear results; the compound was inactive in the other large screens (follow-up assays come after a bar, where shown). In the library only some 3.5% were active in any assay of this set; here they are far more common.

COc1ccc(C(=O)CNCC2CCCO2)cc1OC (stereo not given)	MITF inh 68.8 | MITF confirm inactive | AS interf ctr inactive
CCCCNC(=O)CCCCCn1nnc2ccccc2c1=O	MITF inh 72.8 | MITF confirm inactive | AS interf ctr inactive
CNc1oc(-c2ccco2)nc1S(=O)(=O)c1ccc(Br)cc1	MITF inh 74 | MITF confirm inactive | AS interf ctr inactive
Cc1ccc(/C(C#N)=C\c2ccco2)cc1	MITF inh 56 | MITF confirm 42 | AlphaScreen DR inactive | AS interf ctr inactive
COCCNC(=O)c1cc(-c2cccc(O)c2)on1	none
OC1CCN(c2cc(-c3cccnc3)nc(-c3ccccc3)n2)CC1	MITF inh 71.4 | MITF confirm inactive | AS interf ctr inactive
CC(CCc1ccccc1)NCc1nc2ccsc2c(=O)[nH]1 (stereo not given)	MITF inh 51.6 | MITF confirm inactive | AS interf ctr inactive
Cc1cc(=O)n(C)c(=O)n1CCCCCCNCc1ccccc1	MITF inh 76.7 | MITF confirm inactive | AS interf ctr inactive
O=C(Nc1ccc(F)cc1)c1ccc(-c2ccccc2[N+](=O)[O-])o1	none
CN(Cc1ccccc1)C(=O)c1cc(-c2ccccc2O)no1	none
CCN1C(=O)/C(=C/c2ccco2)S/C1=N/S(=O)(=O)c1ccc(C)cc1	MITF inh 52.9 | MITF confirm inactive | AS interf ctr inactive
COc1cccc(C(=O)NC(c2ccccc2)c2cc(Cl)c3cccnc3c2O)c1 (stereo not given)	none
Cc1ccc(CNC(=O)c2ccc3c(c2)NC(=O)c2ccccc2N3)cc1	none
Cc1cc(OCCN2CCC(C)CC2)ccc1[N+](=O)[O-]	MITF inh 52 | MITF confirm inactive | AS interf ctr inactive
COc1cccc(CN2CCN(CC3CC=CCC3)CC2)c1OC (stereo not given)	MITF inh 81 | MITF confirm inactive | AS interf ctr inactive
COc1cc(N)ccc1NC(=O)CSc1ncnc2sc3c(c12)CCCC3	MITF inh 79 | MITF confirm inactive | AS interf ctr inactive
N#C/C(=C(/O)COc1ccccc1)c1nnc2n1CCCCC2	none
CC(=O)C1=C(O)C(=O)N(CCNCCO)C1c1ccc(Cl)cc1 (stereo not given)	none
Cc1ccccc1C(=O)Nc1cc(-c2nc3cc(C(C)C)ccc3o2)ccc1Cl	none
CCOc1ccc(-c2cc(C(=O)N/N=C/c3ccc(O)c(OC)c3)[nH]n2)cc1OC	none
COc1ccc(CN2CCCC(C(=O)N3CCCCC3)C2)c(OC)c1OC (stereo not given)	MITF inh 75 | MITF confirm inactive | AS interf ctr inactive
CC(O)C(=O)N/N=C/C=C/c1ccc([N+](=O)[O-])o1 (stereo not given)	MITF inh 55 | MITF confirm 71 | AlphaScreen DR inactive | AS interf ctr inactive
CC(=O)c1ccccc1OC(=O)c1ccc(N2C(=O)C3C4CCC(C4)C3C2=O)cc1 (stereo not given)	none
COc1ccccc1CN1CCN(C/C=C/c2ccccc2)CC1	MITF inh 69 | MITF confirm inactive | AS interf ctr inactive
CCn1c2ccccc2c2cc(CN3CCN(Cc4ccccc4[N+](=O)[O-])CC3)ccc21	MITF inh 64.6 | MITF confirm inactive | AS interf ctr inactive
O=C(CCNc1c(N2CCCC2)c(=O)c1=O)Nc1ccc(F)c(Cl)c1	none
Brc1ccc(CN2CCN(c3ccccn3)CC2)o1	MITF inh 52 | MITF confirm inactive | AS interf ctr inactive
O=C1Nc2cc(C(=O)N3CCN(c4ccc(F)cc4)CC3)ccc2NC1CSCc1ccc(F)cc1 (stereo not given)	none
Cc1nnc(NC(=O)Cc2ccc(F)cc2)s1	none
O=C(c1cccnc1)N1CCN(c2ccc(Cl)cc2[N+](=O)[O-])CC1	none
CC(=O)c1ccc(Nc2c(C)n(C)n(-c3ccccc3)c2=O)cc1	none
Fc1ccc(N2CCN(Cc3ccc(Br)o3)CC2)cc1	MITF inh 51 | MITF confirm inactive | AS interf ctr inactive
COc1ccc(CN2CCN(Cc3ccccc3C)CC2)c(OC)c1	MITF inh 83 | MITF confirm inactive | AS interf ctr inactive
c1ccc2cc(-c3cnc4ccc(NCCCN5CCOCC5)nn34)ccc2c1	none
NC(=O)/C(=C\c1cccc([N+](=O)[O-])c1)NC(=O)c1ccc(Br)cc1	MITF inh 53 | MITF confirm 32 | AlphaScreen DR inactive | AS interf ctr inactive
O=C(NCC1Cc2cc(-c3cnccn3)ccc2O1)c1cccc(N2CCCC2=O)c1 (stereo not given)	MITF inh 51.9 | MITF confirm inactive | AS interf ctr inactive
Brc1ccc(/C=N/n2cnnc2)cc1	none
NS(=O)(=O)c1ccc(NC(=S)NC2CCN(Cc3ccccc3)CC2)cc1	none
COc1cccc(C(c2c(-c3ccccc3)n(O)c3ccccc23)N2CCOCC2)c1 (stereo not given)	none
CCCNC(=O)C1CCN(C(=O)N2CC(C)Oc3ccccc32)CC1 (stereo not given)	none
COc1cccc2cc(-c3cc4cccc(OC)c4oc3=O)c(=O)oc12	none
COc1ccc(CN2CCN(Cc3ccc(C)cc3)CC2)cc1OC	MITF inh 67.4 | MITF confirm inactive | AS interf ctr inactive
CC(C)C(=O)N1CCN(CC(O)COc2ccccc2C(C)C)CC1 (stereo not given)	MITF inh 51.9 | MITF confirm inactive | AS interf ctr inactive
COc1ccc(OCC(O)CNCCCN(C)C)c(C(C)(C)C)c1 (stereo not given)	MITF inh 68.3 | MITF confirm inactive | AS interf ctr inactive
COc1ccccc1CN1CCN(C(=O)c2cccnc2)CC1	MITF inh 57.4 | MITF confirm inactive | AS interf ctr inactive
CCOc1ccc(CN2CCN(Cc3ccc(OC)cc3)CC2)cc1	MITF inh 58 | MITF confirm inactive | AS interf ctr inactive
COCc1nc2ccccc2n1CCc1noc(-c2ccccc2OC)n1	MITF inh 94.9 | MITF confirm inactive | AS interf ctr inactive
COc1ccc(C(=O)c2oc3ccccc3c2NC(=O)c2ccc(Cl)cc2)cc1	none
COCCSc1nnc(-c2ccncc2)n1C	MITF inh 59 | MITF confirm inactive | AS interf ctr inactive
Cc1ccc(N2CC(C(=O)O)CC2=O)c(C)c1 (stereo not given)	none
Cc1ccc(Nc2nc(-c3ccccn3)cs2)c(C)c1	TEAD-YAP block 57, MITF inh 51 | MITF confirm inactive | AS interf ctr 39
Cc1cc(Cl)cc(C)c1OCCN1CCNCC1	MITF inh 55 | MITF confirm inactive | AS interf ctr inactive
